High-throughput results from PubChem.
A selection: hits, their analogues and other compounds. The true share with any hit is near 1.1%.
SARS 3CLpro inh: SARS-CoV 3CLpro protease inhibition | P0C6X7 | recombinant SARS-CoV 3CLpro, quenched FRET peptide cleavage | inhibition, % at 6 µM | hit rate 0.14% among 290,000; in the data active means inhibition above about 12%
Yp Topo-I inh: Y. pestis Topo-I inhibition via cleavage products. hit rate 0.064% among 360,000. Y. pestis Topo-I cleavage product accumulation, plate reader. activity, % at 10 µM; in the data active means activity above about 50%, passing the limit was not always enough; inconclusive means no clear call, values can overlap the other calls
MazF activator: activators of E. coli MazEF toxin-antitoxin RNase; P0AE70; FAM/BHQ RNA-DNA oligo cleavage fluorescence, 5 h; activation, % at 20 µM; hit rate 0.32% among 350,000; in the data active means activation above about 50%
Target sequence (P0AE70 whole entry, looked up): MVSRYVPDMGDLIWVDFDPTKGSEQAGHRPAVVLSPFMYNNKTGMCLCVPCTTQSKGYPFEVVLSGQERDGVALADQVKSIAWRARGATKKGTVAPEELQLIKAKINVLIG
BJeLR lethal: BJeLR cell viability loss; BJeLR (HRASV12) viability, CellTiter-Glo ATP luminescence, 48 h; inhibition, % (no concentration beside the values); hit rate 0.17% among 300,000; in the data active means inhibition above about 50%; inconclusive means no clear call, values can overlap the other calls
PfHsp40 rescue: rescue of PfHsp40-mediated yeast toxicity | S. cerevisiae expressing PfHsp40, growth rescue, ATP luminescence | growth rescue, % at 12.5 µM | hit rate 0.68% among 340,000 | AID 504582; in the data active means growth rescue above about 28%, passing the limit was not always enough; inconclusive means no clear call, values can overlap the other calls;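 further: yeast W303a lacking pdr1 and pdr3 grown in galactose medium; growth measured after three days at 30 °C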
BioA inh: inhibitors of Mycobacterium tuberculosis BioA enzyme. hit rate 0.096% among 360,000. inhibition, % at 9.99 µM. purified M. tuberculosis BioA enzyme, plate reader; in the data active means inhibition above about 40%; inconclusive means no clear call, values can overlap the other calls
The depositor's hits bear a star; ? = inconclusive; . = no result given.

SMILES	SARS 3CLpro inh	Yp Topo-I inh	MazF activator	BJeLR lethal	PfHsp40 rescue	BioA inh
C(=Nc1ccccc1)c1ccc[nH]1	.	10	7	.	0	-1
CCCCCCOc1ccc(N2C(=O)CC(S/C(N)=N/N=C(\C)c3cccs3)C2=O)cc1 (stereo not drawn)	-2	63*	1	-10	-1	-1
CCn1c(NC(=O)c2ccccc2)nc2ccccc21	2	-3	11	4	3	0
CCCCCCCCOC(=O)C1=C(C)Nc2nnnn2C1c1cccs1 (stereo not drawn)	6	28	-14	1	76*	5
O=C(Cc1ccc(Cl)cc1)NNC(=S)NC(=O)c1cccs1	0	5	5	-17	5	.
CCOc1ccc(/C=C/C(=O)Nc2ccc(OC)cc2[N+](=O)[O-])cc1	-3	-12	237*	3	1	.
COc1cc(NC(=O)c2ccccc2)c(OC)cc1NC(=O)Cc1ccc(Br)cc1	4	19	55*	-8	1	-1
S=C(Nc1ccccc1)Nc1ccc(OCc2ccccc2)cc1	4	5	-2	-14	0	-2
COc1ccc(C)cc1NS(=O)(=O)c1ccc(NC(=O)CN(c2cc([N+](=O)[O-])ccc2C)S(C)(=O)=O)cc1	8	1	0	109*	0	-1
CC1CCN(c2ccc3c(c2)S(=O)(=O)c2ccccc2C3=O)CC1	.	-4	-143	-10	199*	-4
Cc1ncoc1C(=O)N1CCCC(C(=O)c2ccc(-c3ccccc3)c(F)c2)C1 (stereo not drawn)	6	13	11	-4	183*	13
CCOC(=O)c1c(-c2ccccc2)oc2ccc(OCC)cc12	4	15	-24	-2	0	-2
O=C(NCc1cccnc1)c1ccc(-c2cc3ccccc3oc2=O)cc1	-3	-6	-17	66*	0	.
CCOc1cc(C2C(C(=O)c3ccc(C)o3)=C(O)C(=O)N2CCc2ccccc2)ccc1O (stereo not drawn)	1	11	4	8	77*	0
O=C1CN(CC(=O)N2CCCCC2)c2ccccc2O1	0	-5	-13	1	125*	1
Cc1ccc(NS(=O)(=O)c2ccc(NC(=O)C(C)Sc3ccc(Cl)cc3)cc2)c(C)c1 (stereo not drawn)	7	4	0	-5	93*	.
CCOC(=O)c1[nH]c(C)c(C(=O)N2CCc3ccccc32)c1C	-1	0	3	52*	-1	0
CCCn1nc(NC(=O)c2cccs2)c2cc3ccc(C)cc3nc21	2	5	1	-11	0	1
CCCC(=O)Nc1ccc(C(=O)N/N=C/c2ccc([N+](=O)[O-])o2)cc1	2	-11	0	122*	3	.
CC(=O)N1CCC2(CC1)C(C#N)=C(N)OC1=C2C(=O)CC(C)(C)C1	1	-3	-6	-15	0	.
C[C@H]1CN([C@@H](C)CO)C(=O)c2cc(NC(=O)c3ccncc3)ccc2O[C@H]1CN(C)C(=O)Nc1ccccc1	.	.	.	.	.	3
CSc1ccc(S(=O)(=O)NCC(=O)OCCOc2ccccc2)cc1[N+](=O)[O-]	.	8	78*	-11	-1	.
COc1cc(C2C(C#N)=C(N)OC3=C2C(=O)CC(C)(C)C3)c([N+](=O)[O-])cc1OC (stereo not drawn)	-2	4	-126	0	1	.
O=C(c1ccccc1F)N1CC[C@@H]2[C@H](CO)Nc3ccc(-c4ccccc4)cc3[C@@H]21	.	.	.	.	.	-1
CCOCCC(=O)Nc1cc(Cl)ccc1OC	-3	1	3	9	-2	-1
SMILES	SARS 3CLpro inh	Yp Topo-I inh	MazF activator	BJeLR lethal	PfHsp40 rescue	BioA inh
Cc1cc(C)c(S(=O)(=O)N2CCN(c3ccccn3)CC2)c(C)c1	.	21	0	.	53*	1
CCn1c(/C=C/c2c[nH]c3ccccc23)nc2ccccc2c1=O	-5	-17	15	1	0	.
COc1ccc(CN(C)C[C@H]2OCCCC[C@H](C)Oc3ccc(NS(=O)(=O)c4ccccc4)cc3C(=O)N([C@H](C)CO)C[C@H]2C)cc1	.	.	.	.	.	1
CC1(C)c2ccccc2N2CCC(=O)NC21/C=C/c1ccco1 (stereo not drawn)	3	7	106*	5	-1	-8
CO[C@@H]1CC[C@@H]2CCN(C)C(=O)C[C@@H](c3ccccc3)CN(C)C(=O)c3cc(C#N)ccc3OC[C@@H]1O2	.	.	.	.	.	-1
O=C(C[C@H]1CC[C@@H]2[C@H](COC[C@H](O)CN2S(=O)(=O)c2cccc(Cl)c2)O1)Nc1ccccc1	.	.	.	.	.	0
COc1ccc(NC(=O)CSc2nc3n[nH]c(C)c3c(=N)n2-c2ccc(Cl)c(C)c2)cc1OC	4	8	111*	4	1	-1
Nc1ccc(S(=O)(=O)NCC(=O)OCCOc2ccccc2)cc1[N+](=O)[O-]	.	-2	-1	-21	0	5
C[C@@H]1CN([C@H](C)CO)C(=O)Cc2cc(NC(=O)Nc3ccccc3)ccc2O[C@@H]1CN(C)Cc1ccc(C(=O)O)cc1	.	.	.	.	.	-1
CCNc1cc(O)ccc1C	.	7	35	.	77*	-3
COc1cc(C2(c3ccc(O)c(OC)c3)C(=O)Nc3c(Br)cc(Br)cc32)ccc1O	.	-5	4	-12	66*	4
O=C(/C(=N/N=C/c1ccc(O)c(O)c1O)c1ccccc1)c1ccccc1	1	-2	13	-15	520*	-2
CCc1c(C2(O)CCCCC2)[nH]c2cc(C(F)(F)F)ccc12	12	-4	6	0	299*	1
COc1cccc(Nc2nc(-c3cccs3)nc3ccccc23)c1	4	-33	-2	-9	279*	1
N#CC1(C#N)CC(C=O)=C(N)C1(C#N)CC(=O)c1ccc(F)cc1 (stereo not drawn)	-4	12	154*	3	-2	-8
CCOc1ccccc1CNC(c1ccccc1)c1ccccc1	-2	52*	-8	0	1	-1
COC(=O)c1ccccc1NC1=C/C(=N\S(=O)(=O)c2ccc(C(=O)O)cc2)c2ccccc2C1=O	6	-2	-24	5	17	2
COc1ccc(S(=O)(=O)N[C@@H]2CC[C@@H](CCn3cc(-c4ccccc4F)nn3)O[C@@H]2CO)cc1	.	.	.	.	.	-4
O=C(Nc1ccccc1)N1CCCCN2[C@H](CO)[C@H](c3ccc(C#Cc4cccnc4)cc3)[C@@H]2C1	.	.	.	.	.	-3
CS(=O)(=O)Nc1ccc2c(c1)[C@H]1C[C@@H](CC(=O)NCc3ccc(Cl)cc3)O[C@H](CO)[C@H]1O2	.	.	.	.	.	-3
Cc1cccc(N(C)S(=O)(=O)c2ccc(-c3cnc(C4CC4)o3)cc2)c1	6	22	-7	65*	-2	-2
CN(C)c1ccc(C(=O)/C=C/c2ccccc2)cc1	0	13	459*	-9	4	-1
O=C(NCc1ccccn1)C(=O)NCC1OCCN1S(=O)(=O)c1ccc(F)cc1 (stereo not drawn)	-3	20	4	-17	33*	1
O=C(c1cccc(F)c1)N1C[C@@H]2[C@H](c3ccccc31)[C@@H](CO)N2C(=O)c1ccc(F)cc1	.	.	.	.	.	-4
CN(C)C(=O)C[C@H]1CC[C@@H]2[C@H](COC[C@@H](O)CN2C(=O)C2CC2)O1	.	.	.	.	.	-2
CC(C)n1c(/C=C/[C@@H](O)C[C@@H](O)CC(=O)O)c(-c2ccc(F)cc2)c2ccccc21	2	5	-3	17	?	1
COC(=O)c1ccc(/C=N/Nc2nc(-c3ccc(C)cc3)cs2)cc1	0	-11	52*	13	0	0
